Values joined by “and” are separate entries in the source; they are usually repeats but may differ in a detail not shown here. Equal entries are not always repeated.
Tests used:
[1] = test system: Proto-oncogene tyrosine-protein kinase receptor Ret (Homo sapiens), P07949 [Y791F]; conditions: at 1 µM
[2] = biological target: Macrophage-stimulating protein receptor (Homo sapiens) (UniProt Q04912); conditions: at 0.1 µM
[3] = biological target: Macrophage-stimulating protein receptor (Homo sapiens) (UniProt Q04912); conditions: at 1 µM
[4] = biological target: Proto-oncogene tyrosine-protein kinase ROS (Homo sapiens) (UniProt P08922); conditions: at 0.1 µM
[5] = biological target: Proto-oncogene tyrosine-protein kinase ROS (Homo sapiens) (UniProt P08922); conditions: at 1 µM
[6] = biological target: Proto-oncogene tyrosine-protein kinase Src (Homo sapiens) (UniProt P12931); conditions: at 0.1 µM
[7] = biological target: Proto-oncogene tyrosine-protein kinase Src (Homo sapiens) (UniProt P12931); conditions: at 1 µM
[8] = biological target: Tyrosine-protein kinase Srms (Homo sapiens) (UniProt Q9H3Y6); conditions: at 0.1 µM
[9] = biological target: Tyrosine-protein kinase Srms (Homo sapiens) (UniProt Q9H3Y6); conditions: at 1 µM
[10] = biological target: Tyrosine-protein kinase SYK (Homo sapiens) (UniProt P43405); conditions: at 0.1 µM
[11] = biological target: Tyrosine-protein kinase SYK (Homo sapiens) (UniProt P43405); conditions: at 1 µM
[12] = biological target: T1, Tyrosine-protein kinase Tec (Homo sapiens) (UniProt P42680); conditions: at 0.1 µM
T1 sequence (whole entry): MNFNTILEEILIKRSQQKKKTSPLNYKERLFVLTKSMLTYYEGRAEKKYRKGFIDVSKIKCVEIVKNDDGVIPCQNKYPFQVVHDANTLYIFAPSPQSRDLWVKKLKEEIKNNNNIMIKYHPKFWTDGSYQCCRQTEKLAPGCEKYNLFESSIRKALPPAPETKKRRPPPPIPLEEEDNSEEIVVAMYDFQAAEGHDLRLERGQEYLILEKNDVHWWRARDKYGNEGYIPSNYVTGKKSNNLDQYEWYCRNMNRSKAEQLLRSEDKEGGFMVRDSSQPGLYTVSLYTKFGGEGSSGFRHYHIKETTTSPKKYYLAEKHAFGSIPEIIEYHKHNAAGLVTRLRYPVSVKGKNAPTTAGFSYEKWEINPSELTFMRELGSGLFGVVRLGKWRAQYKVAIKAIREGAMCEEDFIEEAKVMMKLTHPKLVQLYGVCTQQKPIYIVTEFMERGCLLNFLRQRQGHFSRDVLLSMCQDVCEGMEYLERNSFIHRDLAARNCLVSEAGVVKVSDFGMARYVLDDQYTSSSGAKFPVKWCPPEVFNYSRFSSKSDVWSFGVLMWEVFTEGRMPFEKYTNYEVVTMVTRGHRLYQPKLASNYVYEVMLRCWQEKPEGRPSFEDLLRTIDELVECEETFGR

[13] = biological target: T1, Tyrosine-protein kinase Tec (Homo sapiens); conditions: at 1 µM
[14] = biological target: Angiopoietin-1 receptor (Homo sapiens) (UniProt Q02763); conditions: at 0.1 µM
[15] = biological target: Angiopoietin-1 receptor (Homo sapiens) (UniProt Q02763); conditions: at 1 µM
[16] = biological target: T2, Non-receptor tyrosine-protein kinase TNK1 (Homo sapiens) (UniProt Q13470); conditions: at 0.1 µM
T2 sequence (whole entry): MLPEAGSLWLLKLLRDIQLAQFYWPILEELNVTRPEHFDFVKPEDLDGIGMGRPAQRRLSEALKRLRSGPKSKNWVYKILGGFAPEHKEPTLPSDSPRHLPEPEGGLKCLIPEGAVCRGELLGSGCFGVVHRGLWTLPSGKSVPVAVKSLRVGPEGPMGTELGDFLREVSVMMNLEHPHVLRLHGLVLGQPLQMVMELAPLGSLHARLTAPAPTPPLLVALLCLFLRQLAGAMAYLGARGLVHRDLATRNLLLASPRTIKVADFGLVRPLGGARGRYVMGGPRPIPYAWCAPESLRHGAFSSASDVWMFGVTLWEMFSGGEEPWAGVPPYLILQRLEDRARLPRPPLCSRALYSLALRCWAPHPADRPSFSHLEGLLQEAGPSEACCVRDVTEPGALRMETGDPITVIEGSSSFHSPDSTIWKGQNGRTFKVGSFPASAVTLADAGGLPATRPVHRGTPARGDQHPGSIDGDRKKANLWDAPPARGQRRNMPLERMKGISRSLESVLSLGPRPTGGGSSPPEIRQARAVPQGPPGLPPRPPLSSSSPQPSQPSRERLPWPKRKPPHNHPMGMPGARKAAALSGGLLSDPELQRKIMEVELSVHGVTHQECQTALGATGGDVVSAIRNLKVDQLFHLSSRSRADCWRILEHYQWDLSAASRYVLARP

[17] = biological target: T2, Non-receptor tyrosine-protein kinase TNK1 (Homo sapiens); conditions: at 1 µM
[18] = biological target: Activated CDC42 kinase 1 (Homo sapiens) (UniProt Q07912); conditions: at 0.1 µM
[19] = biological target: Activated CDC42 kinase 1 (Homo sapiens) (UniProt Q07912); conditions: at 1 µM
[20] = biological target: High affinity nerve growth factor receptor (Homo sapiens) (UniProt P04629); conditions: at 0.1 µM;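 note: each value is a mean of replicate percent inhibition readings against TRKA kinase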
High affinity nerve growth factor receptor (Homo sapiens), sequence (P04629 33-796 limits assumed): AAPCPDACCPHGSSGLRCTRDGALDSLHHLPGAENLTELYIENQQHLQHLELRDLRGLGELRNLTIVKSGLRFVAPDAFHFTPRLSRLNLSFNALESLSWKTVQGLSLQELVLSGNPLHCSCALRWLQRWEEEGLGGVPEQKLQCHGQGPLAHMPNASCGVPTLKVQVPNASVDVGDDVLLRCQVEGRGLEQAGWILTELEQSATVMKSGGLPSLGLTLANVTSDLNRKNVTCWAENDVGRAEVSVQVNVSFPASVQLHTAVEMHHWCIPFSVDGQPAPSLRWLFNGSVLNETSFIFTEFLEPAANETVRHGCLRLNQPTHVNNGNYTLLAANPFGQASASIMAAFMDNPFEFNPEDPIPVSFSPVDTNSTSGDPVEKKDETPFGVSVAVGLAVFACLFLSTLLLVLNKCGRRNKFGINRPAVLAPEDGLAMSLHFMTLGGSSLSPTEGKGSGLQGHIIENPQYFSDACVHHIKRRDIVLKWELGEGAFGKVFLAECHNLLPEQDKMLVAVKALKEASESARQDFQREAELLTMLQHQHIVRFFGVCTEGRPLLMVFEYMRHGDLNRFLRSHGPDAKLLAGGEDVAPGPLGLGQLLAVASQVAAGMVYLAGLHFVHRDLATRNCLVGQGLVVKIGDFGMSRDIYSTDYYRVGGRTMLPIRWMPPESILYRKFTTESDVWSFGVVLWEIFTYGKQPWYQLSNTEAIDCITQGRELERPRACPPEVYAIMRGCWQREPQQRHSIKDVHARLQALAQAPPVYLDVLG

Proto-oncogene tyrosine-protein kinase receptor Ret (Homo sapiens), P07949 [Y791F], sequence (P07949 whole entry Y791F): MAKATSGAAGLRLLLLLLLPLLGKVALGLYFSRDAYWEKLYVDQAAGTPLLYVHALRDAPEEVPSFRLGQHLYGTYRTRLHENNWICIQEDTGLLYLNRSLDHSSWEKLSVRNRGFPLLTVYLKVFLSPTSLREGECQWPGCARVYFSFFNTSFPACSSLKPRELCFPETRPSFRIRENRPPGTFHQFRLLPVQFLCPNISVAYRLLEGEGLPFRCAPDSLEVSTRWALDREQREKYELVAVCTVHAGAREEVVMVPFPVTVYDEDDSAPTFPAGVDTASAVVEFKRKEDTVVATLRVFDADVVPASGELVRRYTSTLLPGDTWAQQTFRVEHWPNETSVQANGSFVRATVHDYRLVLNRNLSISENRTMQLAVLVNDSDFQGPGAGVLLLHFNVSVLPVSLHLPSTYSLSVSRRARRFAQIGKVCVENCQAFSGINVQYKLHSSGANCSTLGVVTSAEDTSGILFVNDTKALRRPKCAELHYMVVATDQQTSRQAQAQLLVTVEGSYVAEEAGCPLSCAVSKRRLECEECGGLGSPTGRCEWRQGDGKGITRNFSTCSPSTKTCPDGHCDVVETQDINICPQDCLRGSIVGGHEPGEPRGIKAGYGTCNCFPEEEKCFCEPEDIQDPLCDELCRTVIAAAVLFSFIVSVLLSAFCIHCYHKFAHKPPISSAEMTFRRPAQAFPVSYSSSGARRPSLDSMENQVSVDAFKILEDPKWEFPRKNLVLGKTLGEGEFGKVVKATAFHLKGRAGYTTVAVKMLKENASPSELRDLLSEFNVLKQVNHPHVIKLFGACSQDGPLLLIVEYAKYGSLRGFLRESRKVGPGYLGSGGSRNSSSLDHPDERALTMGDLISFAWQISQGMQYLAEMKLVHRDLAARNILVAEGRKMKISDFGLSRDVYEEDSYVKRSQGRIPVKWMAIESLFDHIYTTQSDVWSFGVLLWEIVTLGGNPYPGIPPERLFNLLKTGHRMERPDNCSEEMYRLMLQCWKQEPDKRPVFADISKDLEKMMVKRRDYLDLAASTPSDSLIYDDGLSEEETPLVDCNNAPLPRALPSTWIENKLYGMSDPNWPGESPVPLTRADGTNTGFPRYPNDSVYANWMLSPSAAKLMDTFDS
Activated CDC42 kinase 1 (Homo sapiens), sequence (Q07912 whole entry, looked up): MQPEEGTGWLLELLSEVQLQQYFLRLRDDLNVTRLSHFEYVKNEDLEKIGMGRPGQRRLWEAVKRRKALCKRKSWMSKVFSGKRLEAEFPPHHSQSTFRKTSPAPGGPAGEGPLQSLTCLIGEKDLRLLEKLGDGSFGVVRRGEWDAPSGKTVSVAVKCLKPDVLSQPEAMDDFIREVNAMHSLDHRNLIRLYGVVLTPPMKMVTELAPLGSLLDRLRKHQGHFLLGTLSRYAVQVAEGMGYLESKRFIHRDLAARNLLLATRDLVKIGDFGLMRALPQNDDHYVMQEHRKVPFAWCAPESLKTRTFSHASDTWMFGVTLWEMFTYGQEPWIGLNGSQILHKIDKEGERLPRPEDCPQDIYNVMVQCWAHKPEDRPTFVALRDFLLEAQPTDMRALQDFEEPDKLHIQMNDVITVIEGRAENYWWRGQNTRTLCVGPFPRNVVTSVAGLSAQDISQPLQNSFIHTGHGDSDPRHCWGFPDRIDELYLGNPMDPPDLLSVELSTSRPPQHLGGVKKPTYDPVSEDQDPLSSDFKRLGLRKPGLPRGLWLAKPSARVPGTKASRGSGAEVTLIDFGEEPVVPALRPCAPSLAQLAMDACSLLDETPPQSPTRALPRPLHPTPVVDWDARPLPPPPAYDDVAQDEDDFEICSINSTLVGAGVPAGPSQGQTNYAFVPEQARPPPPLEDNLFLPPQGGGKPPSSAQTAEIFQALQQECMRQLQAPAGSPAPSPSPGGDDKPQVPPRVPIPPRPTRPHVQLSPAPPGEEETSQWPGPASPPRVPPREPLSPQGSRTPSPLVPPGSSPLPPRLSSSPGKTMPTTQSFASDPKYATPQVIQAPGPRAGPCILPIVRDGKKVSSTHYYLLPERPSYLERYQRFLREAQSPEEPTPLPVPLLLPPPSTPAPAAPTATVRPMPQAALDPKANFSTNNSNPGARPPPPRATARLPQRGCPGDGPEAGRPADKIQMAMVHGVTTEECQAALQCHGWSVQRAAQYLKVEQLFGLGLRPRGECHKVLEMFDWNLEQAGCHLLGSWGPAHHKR
Macrophage-stimulating protein receptor (Homo sapiens), sequence (Q04912 25-304 limits assumed): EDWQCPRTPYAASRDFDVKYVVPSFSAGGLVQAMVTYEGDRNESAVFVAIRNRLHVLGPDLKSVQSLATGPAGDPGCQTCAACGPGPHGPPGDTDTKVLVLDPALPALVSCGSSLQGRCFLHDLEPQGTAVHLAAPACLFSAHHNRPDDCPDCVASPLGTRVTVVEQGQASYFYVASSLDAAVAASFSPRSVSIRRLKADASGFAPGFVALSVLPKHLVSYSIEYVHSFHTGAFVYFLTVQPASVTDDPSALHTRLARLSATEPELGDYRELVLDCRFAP
Macrophage-stimulating protein receptor (Homo sapiens), sequence (Q04912 310-1400 limits assumed): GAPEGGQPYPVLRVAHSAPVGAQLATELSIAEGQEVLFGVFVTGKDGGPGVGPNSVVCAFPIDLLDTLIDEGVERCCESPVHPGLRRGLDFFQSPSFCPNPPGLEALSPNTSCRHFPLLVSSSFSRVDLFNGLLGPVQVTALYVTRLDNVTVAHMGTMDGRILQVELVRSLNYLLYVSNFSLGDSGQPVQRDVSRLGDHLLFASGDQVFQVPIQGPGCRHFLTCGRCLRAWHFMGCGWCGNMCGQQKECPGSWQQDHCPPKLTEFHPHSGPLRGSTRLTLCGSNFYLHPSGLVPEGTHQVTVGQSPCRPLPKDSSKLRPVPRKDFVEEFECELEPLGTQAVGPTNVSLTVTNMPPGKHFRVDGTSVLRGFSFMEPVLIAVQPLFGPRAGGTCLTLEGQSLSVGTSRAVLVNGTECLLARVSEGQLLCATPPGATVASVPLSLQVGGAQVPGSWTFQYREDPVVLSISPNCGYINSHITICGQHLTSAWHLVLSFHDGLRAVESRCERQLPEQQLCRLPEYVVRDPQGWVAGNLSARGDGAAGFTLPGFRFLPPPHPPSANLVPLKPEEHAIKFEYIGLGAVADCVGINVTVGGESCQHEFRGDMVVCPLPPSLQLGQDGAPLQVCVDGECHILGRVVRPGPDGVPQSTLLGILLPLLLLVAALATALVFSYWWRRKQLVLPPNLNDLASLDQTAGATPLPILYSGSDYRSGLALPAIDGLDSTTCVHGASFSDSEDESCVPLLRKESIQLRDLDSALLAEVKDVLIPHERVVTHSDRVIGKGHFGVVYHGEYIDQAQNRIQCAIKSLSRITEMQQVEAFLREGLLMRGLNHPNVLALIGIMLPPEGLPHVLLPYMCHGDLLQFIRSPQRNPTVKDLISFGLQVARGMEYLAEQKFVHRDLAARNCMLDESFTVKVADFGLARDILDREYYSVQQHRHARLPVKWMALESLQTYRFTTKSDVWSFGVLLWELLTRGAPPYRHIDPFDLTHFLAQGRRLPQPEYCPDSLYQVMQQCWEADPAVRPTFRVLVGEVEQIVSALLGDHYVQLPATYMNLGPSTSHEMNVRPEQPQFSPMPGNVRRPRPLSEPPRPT
Tyrosine-protein kinase Srms (Homo sapiens), sequence (Q9H3Y6 whole entry): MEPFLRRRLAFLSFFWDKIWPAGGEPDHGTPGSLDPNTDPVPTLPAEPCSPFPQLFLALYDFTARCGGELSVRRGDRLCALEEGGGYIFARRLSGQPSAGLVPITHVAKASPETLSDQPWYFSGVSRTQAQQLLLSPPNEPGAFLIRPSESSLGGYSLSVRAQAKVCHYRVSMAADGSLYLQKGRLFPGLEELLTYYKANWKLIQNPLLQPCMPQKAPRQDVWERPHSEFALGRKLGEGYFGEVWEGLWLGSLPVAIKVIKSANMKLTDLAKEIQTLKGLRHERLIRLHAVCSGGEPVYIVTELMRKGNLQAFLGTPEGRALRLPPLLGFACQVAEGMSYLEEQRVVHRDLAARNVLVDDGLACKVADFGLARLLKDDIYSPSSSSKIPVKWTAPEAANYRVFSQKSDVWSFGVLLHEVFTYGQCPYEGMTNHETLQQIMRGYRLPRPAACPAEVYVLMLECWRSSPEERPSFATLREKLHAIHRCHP

Row | SMILES | inhibition [1] | inhibition [2] | inhibition [3] | inhibition [4] | inhibition [5] | inhibition [6] | inhibition [7] | inhibition [8] | inhibition [9] | inhibition [10] | inhibition [11] | inhibition [12] | inhibition [13] | inhibition [14] | inhibition [15] | inhibition [16] | inhibition [17] | inhibition [18] | inhibition [19] | inhibition [20]
1 | CNC(=O)c1sc(-n2cnc3cc(OC)c(OC)cc32)cc1OCc1ccccc1C(F)(F)F | 14.2% | 1.42% | 3.32% | 3.19% | 5.06% | 6.71% | 8.35% | -1.1% | 0.5% | -0.5% | -4% | 1.74% | 9.64% | 2.19% | 9.86% | 4.58% | 29.1% | 1.43% | 4.41% | 1.34%
2 | NS(=O)(=O)c1ccc(N/N=C2\C(=O)Nc3ccc(C(=O)NCc4ccncc4)cc32)cc1 | 51.9% | 1.31% | 7.54% | 3.91% | 4.83% | 2.77% | 29.2% | 0.62% | 1.01% | -2.4% | -2.54% | 3.82% | 7.13% | -0.94% | 1.16% | 3.58% | 17.5% | 0.57% | 2.58% | 4.11%
3 | CCCNc1cccc(-n2ncc3c(N/N=C/c4ccncc4)ncnc32)c1 | 65.2% | 11.7% | 57.9% | 6.09% | 33.4% | 19.5% | 81.8% | 4.26% | 7.86% | 3.8% | -2.86% | 2.52% | 7.76% | 8.93% | 36.2% | 9.78% | 48% | 0.38% | 3.51% | -0.62%
4 | Nc1nonc1-c1nc2cnccc2n1C1CC1 | 6.05% and 3.67% | -0.62% and 3.72% | 9.46% and 1.74% | 7.08% and 4.44% | 15.1% and 14.1% | 3.78% and -1.17% | 8.03% and 5.68% | -1.43% and -0.81% | 0.98% and 0.04% | 1.89% and -3.36% | -1.65% and 0.1% | 4.66% and -0.83% | 7.39% and -0.23% | 1.33% and 1.27% | 5.19% and 4.75% | 3.99% and 1.62% | 9.35% and 9.64% | 1.76% and 0.5% | 3.72% and 0.02% | 3.67% and -0.15%
5 | CN(c1ccc(NC(=O)NCCN2CCOCC2)cc1)c1ccnc(Nc2ccc(CS(C)(=O)=O)cc2)n1 | 73.6% | 4.51% | 15.6% | 9.47% | 43.5% | 4.5% | 18.4% | -1.89% | 1.22% | -3.19% | -6.78% | 5.49% | 24.8% | 3.99% | 29.3% | 15.5% | 63.5% | 1.35% | 8.46% | 1.46%
6 | O=C(O[C@H]1CN[C@H](C#Cc2cc3ncnc(Nc4ccc(OCc5cccc(F)c5)c(Cl)c4)c3s2)C1)N1CCOCC1 | 7.29% | 1.25% | 12.9% | 6.55% | 8.8% | -0.25% | 11.3% | -2.71% | -2.76% | -7% | -2.54% | 5.08% | 4.41% | 2.8% | 7.75% | 4.45% | 21.9% | 2.09% | 2.88% | 1.47%
7 | O=C1Nc2ccccc2/C1=C1\CCc2cc(O)ccc21 | 64.6% | 5.94% | 2.23% | 10.8% | 18.6% | -0.52% | 15.2% | -1.04% | -4.06% | -8.61% | -3.48% | 5.96% | 10.2% | 4.53% | 7.58% | 11.5% | 45.2% | 0.75% | 1.9% | 18.6%
8 | N#Cc1ccc2c(-c3ccnc(NC4CC4)n3)c(-c3ccc(F)cc3)nn2c1 | 10.8% | 2.34% | 0.41% | 1.21% | 1.91% | 2.91% | 3.58% | 0.49% | -0.99% | 0.61% | -1.91% | -0.44% | 3.17% | 1.54% | 3.72% | -0.18% | 1.77% | 0.77% | 1.6% | -1.05%
9 | Cc1cc(O)cc(C)c1/C=C/c1cncc(C(N)=O)c1 | 8.63% | 1.41% | 4.46% | 4.48% | 6.31% | 5.55% | 54.2% | 5.08% | 31.6% | -0.5% | 0.5% | 5.81% | 32.2% | 2.45% | 5.29% | 4.23% | 14.4% | 1.58% | 6.06% | 4.13%
10 | COc1cccc(-n2ncc3c(N/N=C/c4ccc(C(=O)NCCN(C)C)cc4)ncnc32)c1 | 72.4% | 28.8% | 66.3% | 11.2% | 41.7% | 65% | 89.7% | 2.52% | 19.9% | -2.88% | 5.44% | 4.74% | 19.6% | 8.62% | 46.4% | 25.4% | 68.3% | 2.34% | 13.2% | 6.69%
11 | COc1ccc(Nc2ncc(-c3ccccc3)o2)cc1OC | 27.2% | -0.4% | 5.46% | 7.2% | 24.5% | 12.2% | 54% | 0.67% | 2.69% | 4.52% | 0.42% | 2.91% | 9.41% | 2.1% | 8.87% | 5.16% | 26.8% | -0.28% | 2.05% | -1.61%
12 | COc1ccccc1-c1cc(/C=C2\C(=O)Nc3ncc(Br)cc32)cc(Br)c1O | 13.2% | 2.48% | 7.63% | 7.94% | 26.1% | 4.87% | 17.1% | 2.16% | 14.7% | -6.56% | -0.96% | 4.41% | 10.3% | 4.42% | 6.14% | 40.2% | 80.4% | 1.04% | 0.66% | 9.43%
13 | NS(=O)(=O)c1cccc(N/C=C2\C(=O)Nc3ccccc32)c1 | 34.3% | -4.07% | 7.57% | 5.69% | 9.87% | 1.93% | 12.9% | -0.1% | -1.56% | -6.93% | -1.66% | 4.94% | 7.41% | 4.12% | 8.33% | 3.06% | 5.85% | 0.36% | 1.26% | 4.69%
14 | CCS(=O)(=O)c1ccc(OC)c(Nc2ncc(-c3cccc(F)c3)o2)c1 | 56.6% | 10.3% | 6.8% | 8.05% | 27.5% | 49.4% | 89.3% | 3.47% | 18.5% | 0.45% | 1.66% | 9.86% | 37.2% | 4.21% | 14.1% | 27.4% | 76.5% | 2.97% | 13.2% | 6.84%
